The record followed here is PubChem BioAssay (EPA / NIEHS).

Molecules are shown by their SMILES. Activity calls are given as the source filed them. Rule for the calls: active = hit-call score of the fitted dose curve at least 0.9, where 1 is the maximum; inactive = score below 0.9.

This assay can be described thus: ATG_TAL_CIS: Attagene CIS-FACTORIAL HepG2 Assay for human TAL Basal Promoter (AID 2282966). To be noted: HepG2 Attagene cis-factorial TAL promoter reporter; actives raise or lower the signal. The protocol: ATG_CIS is a cell-based, multiplexed-readout assay that uses HepG2, a human liver cell line, with measurements taken at 24 hours after chemical dosing in a 24-well plate.ATG_TAL_CIS is one of 52 assay component(s) measured or calculated from the ATG_CIS assay. It is designed to make measurements of mRNA induction, a form of inducible reporter, as detected with fluorescence intensity signals by Reverse transcription polymerase chain reaction (RT-PCR) and Capillary electrophoresis technology.Data from the assay component ATG_TAL_CIS was analyzed into 1 assay endpoint. This assay endpoint, ATG_TAL_CIS, was analyzed with bidirectional fitting relative to DMSO as the negative control and baseline of activity. Using a type of inducible reporter, measures of mRNA for gain or loss-of-signal activity can be used to understand the background control at the transcription factor-level as they relate to the gene . Furthermore, this assay endpoint can be referred to as a secondary readout, because this assay has produced multiple assay endpoints where this one serves a background control function. To generalize the intended target to other relatable targets, this assay endpoint is annotated to the background measurement intended target family, where the subfamily is internal marker.
Human liver HepG2 cells are transiently transfected with multiple reporter transcription units (MRTUs) in 6-well plates using FuGene 6 reagent (Roche; 3 ml FuGene/1 mg DNA). The MRTU constructs are regulated by a cis-regulating element (promoter). […] A major difference between the CIS and TRANS system is that in CIS activities of endogenous TFs are measured, whereas the TRANS assay evaluates changes in activities of exogenous, chimeric NR-Gal4 proteins. […] At the end of 24 hour incubation, total RNA was isolated using TriZol reagent (Invitrogen). The isolated RNA is then reverse-transcribed using oligo(dT) primer and Mo-MLV reverse transcriptase (Invitrogen) with DNAse I (Ambion) treatment for 30 min. The one-tenth of the produced cDNA was amplified by PCR using Taq DNA polymerase (Invitrogen) and two reporter sequence-specific primers. The PCR products were fluorescently labeled by primer extension with 6-arboxyfluorescein (6-FAM) 5'-labeled reporter sequence-specific primer (2 min at 95 C, 20 s at 68 C and 10 min at 72 C) and these products were digested with 5U of HpaI (New England Biolabs) for 2h at 37 C. The fragments were purified using Qiaquick PCR columns (Qiagen), analyzed on an ABI 3130xL genetic analyzer (Applied Biosystems) with peak positions identified by using a set of X-rhodamine (ROX)-labeled MapMarker1000 molecular weight standards (BioVentures). The raw capillary electrophoresis data was processed using Attagraph software (Attagene).
With `CCCCC/C=C\C=C\C(=O)OCC`, the compound was classed as inactive.
With `CN(C)C(=O)Nc1ccccc1` the entry was “inactive”; with `CCCCCC1C(=O)CCC1CC(=O)OC` (stereo not given), “inactive”; with `CCOC(=O)C(=O)OCC`, “inactive”.
Next, `COC(=O)C(C)Oc1ccc(Oc2ncc(C(F)(F)F)cc2Cl)cc1` (stereo not given): “inactive”; `CC(=O)CCC(=O)O`: “inactive”.
As to `[Cl][Dy]([Cl])[Cl]`, the result was inactive.
Next, `C=CC(=O)OCC(CO)(COC(=O)C=C)COC(=O)C=C`: “inactive”; `CC(=O)CCc1ccc(O)cc1`: “inactive”; `OC[C@@H](O)[C@H](O)[C@@H](O)[C@@H](O)CO`: “inactive”.
With `OCCN1CCOCC1` the entry was “inactive”.
With `c1ccc(Sc2ccccc2)cc1` the entry was “inactive”; with `NCCN1CCNCC1`, “inactive”; with `CC(C)Cc1ccc(C(C)C(=O)O)cc1` (stereo not given), “inactive”.
For `CCCCCCCCCOS(=O)(=O)O`, the call was inactive.
With `C=COCC1CCC(COC=C)CC1` (stereo not given) the entry was “inactive”; with `CCCCCC#CC(=O)OC`, “inactive”; with `O=c1cc(-c2ccc(O)cc2)oc2cc(O)cc(O)c12`, “inactive”.
On to `O=C1OCc2ccccc21`, for which the result was inactive.
Next, `CCCCCCCCCCCCN1CCOCC1`: “inactive”.
With `C=C(C)C(=O)OCCC(C)OC(=O)C(=C)C` (stereo not given) the entry was “inactive”.
Next, `C=C1CC[C@H]2O[C@]2(C)CC[C@@H]2[C@@H]1CC2(C)C`: “inactive”; `C=C(C)C(=O)OCCOCCOC(=O)C(=C)C`: “inactive”; `CCCCOC(=O)C(C)OC(=O)CCC` (stereo not given): “inactive”.
Regarding `O=c1cc[nH]cc1`, the compound was classed as inactive.
Next, `Cc1cc(O)c2c(c1)C(=O)c1cc(O)cc(O)c1C2=O`: “inactive”; `CC(C)N(c1ccccc1)C(C)C`: “inactive”; `CC(=O)c1ccc2ccccc2c1`: “inactive”.
Next, `CC(C)(C)c1cc(CCC(=O)OCCSCCOC(=O)CCc2cc(C(C)(C)C)c(O)c(C(C)(C)C)c2)cc(C(C)(C)C)c1O`: “inactive”; `CC(C)(O)C(=O)c1ccc(OCCO)cc1`: “inactive”; `CCCCCCC(C)O` (stereo not given): “inactive”.
With `CCOC(=O)CC(C)C` the entry was “inactive”; with `CCCc1ccc(N)cc1`, “inactive”.
Consider `CCCCCCC(O)CCOC(C)=O` (stereo not given), for which the outcome was inactive.
Regarding `CC(C)C(=O)c1ccccc1`, the result was inactive.
Consider `CC(CO)(CO)[N+](=O)[O-]`, for which the compound was called inactive.
With `ClCCOCCOCCCl` the entry was “inactive”; with `OCCCO`, “inactive”; with `CCOC(=O)CC1(C)OCC(C)O1` (stereo not given), “inactive”.
With `CC1(C)CC(N)CC(C)(CN)C1` (stereo not given) the entry was “inactive”.
